These results are taken from PubChem BioAssay (NCI).

Among the test systems are SK-MEL-2 melanoma; SN12C renal; UO-31 renal; TK-10 renal; ACHN renal; CAKI-1 renal; A498 renal; CCRF-CEM leukemia; MOLT-4 leukemia; SR leukemia; RPMI-8226 leukemia; OVCAR-8 ovarian; OVCAR-5 ovarian; OVCAR-4 ovarian; SK-OV-3 ovarian; IGROV1 ovarian; OVCAR-3 ovarian; HS 578T breast; NCI/ADR-RES ovarian; EKVX NSCLC.
Experiment in all cases: NCI-60 one-dose screen, 48 h (100 = growth as untreated, 0 = no growth, -100 = all killed)
Common to all, as to conditions: 10 µM unless noted

Molecules are shown by their SMILES. About 83,000 compounds went through this panel and 20% of them were active in at least one assay; those are over-represented in the sample as a whole.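 Values shown are percent growth following 48 h exposure of cells in 96-well plates to a single concentration of compound; below 10 was considered active.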 Unmarked numbers belong to inactive results. Active and inactive are the calls of the source.

For the compound `CN(Cc1cc(Cl)cc(Cl)c1O)Cc1cc(Cl)cc(Cl)c1O`, the growth in the test with SK-MEL-2 melanoma is 93.5%; in the test with SN12C renal it was 71.1%; in the test with UO-31 renal, 46.2%; in the test with TK-10 renal, 61.4%; in the test on ACHN renal, 52.8%; in the test with CAKI-1 renal it was 42.9%. Further, the growth with A498 renal was 89.6%; with CCRF-CEM leukemia, 48.7%; with MOLT-4 leukemia, 47.7%; in the test with SR leukemia, 62.6%; in the test on RPMI-8226 leukemia it was 70.7%; in the test with OVCAR-8 ovarian, 63.6%. The growth is 89.8% in the test on OVCAR-5 ovarian; 40.2% in the test on OVCAR-4 ovarian; 78.3% in the test with SK-OV-3 ovarian; 54.2% with IGROV1 ovarian; 49.1% in the test with OVCAR-3 ovarian; 92.8% with HS 578T breast. Moreover, the growth with NCI/ADR-RES ovarian was 62.4%.

Turning to `Cc1cc(N2CCN(c3ccnc4cc(Cl)ccc34)CC2)nc(N2CCOCC2)n1`, the growth is 105% in the test on SK-MEL-2 melanoma; 86% in the test on SN12C renal; 44.7% with UO-31 renal; 89.9% in the test with TK-10 renal; 86.1% in the test on ACHN renal; 85.9% in the test with CAKI-1 renal. In addition, the growth in the test with A498 renal is 37.2%; with CCRF-CEM leukemia, 92.3%; with MOLT-4 leukemia, 66.7%; with SR leukemia, 80.8%; in the test with RPMI-8226 leukemia, 59%; in the test on OVCAR-8 ovarian it was 96.2%. Further, the growth was 108% in the test on OVCAR-5 ovarian; 77.8% in the test on OVCAR-4 ovarian; 88.3% in the test with SK-OV-3 ovarian; 97.7% in the test on IGROV1 ovarian; 85.9% in the test on OVCAR-3 ovarian; 95.7% with HS 578T breast.

Take `CC(O)CN(CC(C)O)c1ccc2c(c1)Cc1cc([N+](=O)[O-])ccc1-2` (configuration not stated): the growth in the test with SK-MEL-2 melanoma was 95.9%; in the test with SN12C renal, 99.6%; in the test with UO-31 renal, 63.2%; in the test on TK-10 renal it was 97.3%; in the test on ACHN renal, 93%; in the test with CAKI-1 renal, 84.6%. The growth is 106% with CCRF-CEM leukemia; 69.8% in the test with MOLT-4 leukemia; 62.5% in the test with SR leukemia; 104% in the test on RPMI-8226 leukemia; 118% in the test with OVCAR-8 ovarian; 86.2% in the test on OVCAR-5 ovarian. For the same compound, the growth is 112% in the test with OVCAR-4 ovarian; 108% in the test on SK-OV-3 ovarian; 55.6% in the test with IGROV1 ovarian; 91.7% with OVCAR-3 ovarian; 95.8% in the test with HS 578T breast; 92.9% with NCI/ADR-RES ovarian.

Consider `COc1cc(-c2nc3ccccc3[nH]2)ccc1OCC(=O)N=Nc1c(O)[nH]c2ccc(Cl)cc12`, for which the growth with SK-MEL-2 melanoma is -47.4% (active); in the test on SN12C renal, -73.4% (active); in the test with UO-31 renal, 104%; in the test on TK-10 renal, -7.25% (active); in the test with ACHN renal, 31.4%; in the test with CAKI-1 renal, -66.4% (active). The growth in the test on A498 renal was 81.8%; in the test on CCRF-CEM leukemia, -46.7% (active); in the test on MOLT-4 leukemia, -45.1% (active); in the test with SR leukemia it was -26.4% (active); with RPMI-8226 leukemia it was -39.4% (active); with OVCAR-8 ovarian it was -70.4% (active). The growth is -26.4% (active) with OVCAR-5 ovarian; -92.6% (active) in the test on OVCAR-4 ovarian; -13.3% (active) in the test with SK-OV-3 ovarian; -53.1% (active) in the test with IGROV1 ovarian; -97.7% (active) in the test with OVCAR-3 ovarian; -60% (active) in the test on HS 578T breast. Moreover, the growth in the test on NCI/ADR-RES ovarian was 89.7%.

Consider `O=C(COc1ccc(-c2nc3cc(Cl)c(Cl)cc3[nH]2)cc1)N=Nc1c(O)[nH]c2ccccc12`, for which the growth in the test with SK-MEL-2 melanoma was 14.6%; with SN12C renal it was -27.1% (active); in the test with UO-31 renal, 99.7%; in the test with TK-10 renal it was 22.8%; in the test on ACHN renal, 25.6%; in the test on CAKI-1 renal, 38.5%. Moreover, the growth in the test on A498 renal is -1.56% (active); with CCRF-CEM leukemia it was 16.1%; with MOLT-4 leukemia it was 27%; in the test with SR leukemia, 9.9% (active); with RPMI-8226 leukemia, 8.82% (active); in the test with OVCAR-8 ovarian, -24.2% (active). Further, the growth was 53.6% with OVCAR-5 ovarian; -55.1% (active) in the test with OVCAR-4 ovarian; 4.99% (active) in the test on SK-OV-3 ovarian; 33.2% in the test on IGROV1 ovarian; -54.9% (active) in the test on OVCAR-3 ovarian; -36.3% (active) with HS 578T breast. The growth in the test with NCI/ADR-RES ovarian was 85.1%.

As to `CCOc1cc2ncc(C#N)c(Nc3ccc(OCc4cccc(F)c4)c(Cl)c3)c2cc1NC(=O)CCCCC1CCSS1` (configuration not stated), the growth is 94.3% in the test on SK-MEL-2 melanoma; 88.6% in the test on SN12C renal; 55.8% with UO-31 renal; 92.2% in the test with TK-10 renal; 91.3% with ACHN renal; 72% in the test with CAKI-1 renal. The growth is 70.1% in the test with A498 renal; 78.9% in the test with CCRF-CEM leukemia; 78.5% in the test on MOLT-4 leukemia; 92.4% in the test on SR leukemia; 78.6% in the test on RPMI-8226 leukemia; 91% with OVCAR-8 ovarian. Moreover, the growth was 111% in the test with OVCAR-5 ovarian; 99.6% in the test on OVCAR-4 ovarian; 83.7% with SK-OV-3 ovarian; 82.2% with IGROV1 ovarian; 102% with OVCAR-3 ovarian; 91.3% in the test on HS 578T breast. Also, the growth with NCI/ADR-RES ovarian is 101%.

As to `Cc1cc(N2CCN(c3ccnc4cc(Cl)ccc34)CC2)nc(NC2CCCCC2)n1`, the growth in the test with SK-MEL-2 melanoma was 33.1%; in the test on SN12C renal, 47.2%; in the test with UO-31 renal, 6.25% (active); in the test with TK-10 renal it was 48.8%; in the test with ACHN renal, 40.6%; in the test with CAKI-1 renal, 37.7%. In addition, the growth is -2.63% (active) in the test on A498 renal; 1.71% (active) in the test on CCRF-CEM leukemia; -14.9% (active) in the test with MOLT-4 leukemia; -24% (active) in the test on SR leukemia; -37.5% (active) in the test on RPMI-8226 leukemia; 60.3% in the test on OVCAR-8 ovarian. In addition, the growth with OVCAR-5 ovarian is 66.8%; with OVCAR-4 ovarian it was 33.2%; with SK-OV-3 ovarian, 56.3%; with IGROV1 ovarian it was 18.6%; with OVCAR-3 ovarian, 38.2%; in the test on HS 578T breast, 57.9%.

On to `C=C1C(=O)O[C@H]2[C@H]1CC/C(C=Nc1ccc(C(F)(F)F)cc1N)=C\CC[C@@]1(C)O[C@@H]21`, for which the growth in the test with SK-MEL-2 melanoma is -18.3% (active); in the test on EKVX NSCLC it was 31.2%; in the test on UO-31 renal it was 30.3%; in the test on TK-10 renal, 1.36% (active); in the test on CAKI-1 renal, 15.5%; in the test on A498 renal, 46.8%. Besides, the growth is -5.78% (active) with CCRF-CEM leukemia; -3.3% (active) in the test on MOLT-4 leukemia; -2.49% (active) in the test on SR leukemia; -17% (active) in the test on RPMI-8226 leukemia; 3.29% (active) in the test on OVCAR-8 ovarian; 31.5% in the test with OVCAR-5 ovarian. The growth was 23.3% in the test with OVCAR-4 ovarian; 65.4% in the test on SK-OV-3 ovarian; 27.7% with IGROV1 ovarian; 7.74% (active) in the test on HS 578T breast; 23.4% in the test with NCI/ADR-RES ovarian.
